# Data published in PubChem BioAssay AID2732 (Emory University Molecular Libraries Screening Center, 2010).
# The campaign covered roughly 220,000 compounds. About 8,200 (3.7%) were called active. The sample holds actives, similar compounds and a random draw of the others, so the mix is not that of the screen.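 The calls were made as follows: active = compounds that reduced the stress-induced luciferase reporter signal by more than about 70% of percent inhibition (limit read from the data); inactive = the rest.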
# Experiment: inhibitors of CHOP promoter induction, primary screen, cell-based, unfolded protein response, luciferase reporter (AID 2732);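 also: 0% = tunicamycin plus vehicle and 100% = wells without tunicamycin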
# Details: CHO-K1 CHOP-promoter luciferase, tunicamycin-induced, 15-18 h; at 10 µM; stronger effect = higher value
row,Structure (SMILES),inhibition
1,O=c1ccn(Cc2ccccc2Cl)cc1,68.6% (inactive)
2,Cc1ccc(OCC(=O)Nc2nnc(-c3ccco3)s2)cc1,82.2% (active)
3,Cc1ccc(OC(=O)c2c(C)nn(-c3ccccc3)c2C)cc1,5.12% (inactive)
4,N/C(=N\OC(=O)Nc1ccccc1)c1ccno1,-5.09% (inactive)
5,C#CCOCCOCCOCCNc1nc(N2CCN(C(=O)[C@H](CCC(=O)O)n3cc(C(N)CO)nn3)CC2)nc(N2CCN(C(=O)[C@H](CCCCN)n3cc(C(N)CC(C)C)nn3)CC2)n1 (stereo partly specified),-22.6% (inactive)
6,Cc1onc(NC(=O)c2ccc([N+](=O)[O-])o2)c1Br,-20.6% (inactive)
7,c1csc(-c2nnc(COc3ncnc4sccc34)o2)c1,4.38% (inactive)
8,CNC(=S)NNC(=O)c1ccc(N(C)C)cc1,-5.96% (inactive)
9,O=C(c1cccc2ccccc12)N1CCN(c2ccccc2F)CC1,91.4% (active)
10,COc1ccc(Cc2cc(-c3ccc(F)cc3)n[nH]c2=O)cc1,15.3% (inactive)
11,Cc1cccc(N2CCN(Cc3nc(C4CC4)no3)CC2)n1,-7.46% (inactive)
12,Cc1cc(NC(=O)CCC2COc3ccccc3O2)no1 (stereo unspecified),7.18% (inactive)
13,COc1ccc(CNC(=O)CCCn2nc(C)c([N+](=O)[O-])c2C)cc1,11.7% (inactive)
14,Cn1c(SCC(=O)c2ccc(F)cc2)nnc1-c1ccccn1,6.32% (inactive)
15,Cc1nc2ccccc2nc1N/N=C/c1ccc(O)cc1O,74.5% (active)
16,O=C(NNS(=O)(=O)c1ccccc1C(F)(F)F)c1cc2ncc(C(F)(F)F)cc2s1,-0.25% (inactive)
17,COC(=O)/C=C\C(=O)Nc1cccc([N+](=O)[O-])c1,107% (active)
18,CC(C)Oc1ccc(CCC(=O)NNC(=S)NCc2ccccc2)cc1,6.72% (inactive)
19,O=C(N/N=C/c1ccc(OCc2ccccc2)cc1)c1ccc(O)cc1,-37.6% (inactive)
20,COc1cc(/C=N/NC(=O)c2ccccc2)ccc1OS(=O)(=O)c1ccccc1,-6.49% (inactive)
21,COc1ccc(-c2csc(N3CCN(Cc4ccc5c(c4)OCO5)CC3)n2)cc1,86.8% (active)

row,Structure (SMILES),inhibition
1,CC1(C)C2CCC1(C)C(OC(=O)CCn1ccnc1)C2 (stereo unspecified),4.53% (inactive)
2,O=S(=O)(NC(=S)Nc1ccccc1)c1ccc(F)cc1,-27.1% (inactive)
3,CCOC(=O)c1[nH]cnc1C(=O)Nc1ccccc1C,-6.79% (inactive)
4,CC1=CC(C)(C)NC(=S)N1NC(=O)c1ccccc1Cl,-2.87% (inactive)
5,CC1=CC2=NC(=O)/C(=C/c3coc4ccccc4c3=O)C(=N)N2O1,10% (inactive)
6,NNC(=O)c1ccc(COCC(F)(F)C(F)F)cc1,-2.57% (inactive)
7,CCn1c(/C=C/c2ccc([N+](=O)[O-])o2)nc2ccccc2c1=O,5.31% (inactive)
8,C/C=C(/C)C(=O)O[C@@H]1c2cc3c(c4c2[C@@]2(CO4)C(=O)C(OC)=C(OC)C=C2C[C@@H](C)[C@H]1C)OCO3,2.19% (inactive)
9,S=c1[nH]nc(-c2cc(-c3ccsc3)n[nH]2)n1-c1ccccc1,0.59% (inactive)
10,COc1cccc(CN(C)CC(=O)Nc2sc3c(c2C#N)CCC3)c1,3.74% (inactive)
11,CC(C)Cc1nnc(NC(=O)CCC(=O)Nc2ccc3cn[nH]c3c2)s1,-20.9% (inactive)
12,CSC1=NC2(C)CCCCC2C12C=CC(=O)C=C2 (stereo unspecified),-8.01% (inactive)
13,CC(Nc1nc(N2CCOCC2)nc2ccccc12)c1ccccc1 (stereo unspecified),16.9% (inactive)
14,Cc1ccc2c(c1)nnc1nnc(SCC(=O)O)n12,3.13% (inactive)
15,O=C(Nc1ccc2ccccc2c1)Nc1ccc2snnc2c1,79.2% (active)
16,CCOC(=O)c1[nH]c2c(c1-c1ccccc1)C(=O)CC(c1ccc(Cl)cc1)C2 (stereo unspecified),80.8% (active)
17,O=C(NCCN1CCOCC1)c1ccc2c(c1)N(Cc1ccc(Cl)cc1)CCS2,15% (inactive)
18,CC(=O)Nc1ccc(C(=O)/C=C/c2ccc[nH]2)cc1,-14.3% (inactive)
19,C=C(C)COc1ccc(-c2n[nH]c(C)c2-c2ccccc2OC)c(O)c1,105% (active)
20,CCCCC(CCC(=O)Nc1ccc(C(=O)OCC)cc1)C(=O)O (stereo unspecified),14.7% (inactive)
21,CN(C)CCCn1c(SCCN2C(=O)c3ccccc3C2=O)nc2ccccc2c1=O,4.6% (inactive)

row,Structure (SMILES),inhibition
1,CCCCN1C(=O)/C(=C2/C=CC=CN2C)SC1=S,-3.04% (inactive)
2,CCOC(=O)CN(C)S(=O)(=O)c1ccc(-c2cc(C(=O)OC)sc2C(F)(F)F)cc1,-2.09% (inactive)
3,O=C(c1ccccc1)c1ccc2nc(N3CCCCC3)c3nncn3c2c1,19.1% (inactive)
4,N/C(=N\OC(=O)Nc1ccc(Cl)c(Cl)c1)c1ncc(C(F)(F)F)cc1Cl,87.9% (active)
5,COc1ccc(/C=C2/S/C(=N/N=C3\CC4CCC3(C)C4(C)C)NC2=O)cc1 (stereo unspecified),88.5% (active)
6,COc1ccc(Nc2nc(NCc3ccco3)nc(N/N=C/c3ccccc3Cl)n2)cc1,-19.9% (inactive)
7,Cc1onc(-c2ccc(Cl)cc2)c1-c1ccnn1S(=O)(=O)c1ccc(Cl)cc1,57.9% (inactive)
8,C=CCn1c(SCc2c(C)noc2C)nc2sc3c(c2c1=O)CCC(C)C3 (stereo unspecified),25.9% (inactive)
9,Cc1cccc(NC(=O)CSc2nnc(CCNC(=O)OC(C)(C)C)o2)c1C,-14.5% (inactive)
10,O=C(Nc1ccccc1)O/N=C1\CCCCC1c1ccc([N+](=O)[O-])cc1[N+](=O)[O-] (stereo unspecified),22.1% (inactive)
11,CCOC(=O)C1CCN(c2c(Nc3cc(C)cc(C)c3)c(=O)c2=O)CC1,4.73% (inactive)
12,COc1cccc(NC(=O)CN2CCN(c3nc(-c4cccc(OC)c4)cs3)CC2)c1,19.3% (inactive)
13,NC(N)=N/N=C/c1ccc(Cl)c([N+](=O)[O-])c1,-23.8% (inactive)
14,Nc1nnn(CC(=O)N/N=C/c2ccccc2)n1,9.73% (inactive)
15,CCCc1nc2ccccc2c(C(=O)OCC(=O)c2ccc3c(c2)NC(=O)CO3)c1CC,102% (active)
16,COc1ccc(Nc2cc(Cl)ccc2C(=O)O)cn1,9.7% (inactive)
17,CCOc1ccc2sc(NS(=O)(=O)c3ccc(N)cc3)nc2c1,5.24% (inactive)
18,O=C(NNC(=O)c1csc(-c2cccnc2)n1)Nc1ccc(Cl)cc1,-32.3% (inactive)
19,C=CCN1CC(C)/C(=N\O)CC1C (stereo unspecified),-23.6% (inactive)
